Source: PubChem
Hits are enriched below; roughly 3.6% of the tested compounds scored in any of these assays.
Abeta rescue: restores growth of yeast expressing A-beta42 peptide. yeast expressing A-beta42, growth rescue, OD600, 48 h; response scale: 0% DMSO, 100% iron-clioquinol control. Potency, µM (top dose mostly 46.1 µM), actives largely listed as activators. 410,000 compounds, 0.063% hits. AID 1347071; also: nearly all actives have a fitted effect of over 55% in size
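Growth rescue measured by 600 nm absorbance after 48 h yeast culture at 30 C with compound. Values normalized between DMSO and an equimolar ferric chloride plus clioquinol control.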
TDP43 rescue: inhibitors of TDP-43 toxicity in yeast; TDP-43 expressing yeast growth rescue, BacTiter-Glo, 24 h; AID 652104; Potency, µM (series often up to 46.1 µM), hits mostly activators; 410,000 compounds, 1.8% hits; also: nearly all actives have a fitted effect of over 50% in size
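Yeast cells expressing TDP-43 under galactose induction are exposed to compounds for 24 hr at 30 deg C. BacTiter-Glo luminescence measures growth, so protective compounds score as activators.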
ClpP mod: qHTS Assay for Activators of ClpP. ATP-dependent Clp protease proteolytic subunit (Bacillus subtilis (strain 168)), P80244. purified B. subtilis ClpP, FRET peptide cleavage, 20 min. Potency, µM (series often up to 57.5 µM). 340,000 compounds, 1.9% hits. AID 651965, 2013; active = well fitted falling curve with a large enough effect; inconclusive = small, poorly fitted or top-dose-only effect; inactive = no such curve, though single readings can be large or run the other way; also: the source files actives as falling curves though it sought activators and does not explain the sign; nearly all actives have a fitted effect of over 65% in size
Target sequence (P80244 whole entry, looked up): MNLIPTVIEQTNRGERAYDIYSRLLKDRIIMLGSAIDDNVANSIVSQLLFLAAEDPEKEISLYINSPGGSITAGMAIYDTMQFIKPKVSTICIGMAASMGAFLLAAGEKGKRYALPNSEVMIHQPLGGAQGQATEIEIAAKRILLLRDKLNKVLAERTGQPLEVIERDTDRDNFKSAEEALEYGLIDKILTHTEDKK
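ClpP 10 microg/mL final, pH 8 Tris/KCl buffer with BSA, glycerol, Tween-20; compound pinned in; FRET-FV substrate; RT 20 min; Ex320/Em430; ΔFRET vs ADEP 5.8 microM, DMSO, no enzyme.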
FUS yeast rescue: suppressors of FUS proteinopathy in yeast; AID 1347120; Potency, µM (top dose mostly 76.6 µM), actives largely listed as activators; 390,000 compounds, 0.24% hits; S. cerevisiae FUS-expressing, growth rescue, OD600, 24 h; also: nearly all actives have a fitted effect of over 55% in size
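Restored growth of FUS-toxic S. cerevisiae, read as 600 nm absorbance after 24 h at 30C in galactose medium (starting OD 0.005). Controls CP55940 and DMSO.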
aSyn yeast inh: inhibitors of alpha-synuclein toxicity in yeast | Yeast expressing alpha-synuclein, growth rescue, BacTiter-Glo, 24 h | Potency, µM (titrated, usually from 46.1 µM), hits mostly activators | 370,000 compounds, 0.14% hits | AID 652106; also: nearly all actives have a fitted effect of over 65% in size
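Galactose-induced alpha-syn yeast (OD600=0.02, raffinose-pregrown) + pinned cpd, 24 hr, 30 deg C; growth by BacTiter-Glo luminescence. Growth restoration scores as activation.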
MmCpn inh: blocks the Methanococcus maripaludis chaperonin Mm-Cpn. purified Mm-Cpn ATPase, ADP Transcreener TR-FRET. Potency, µM (series often up to 76.9 µM), most hits filed as inhibitors. 330,000 compounds, 0.031% hits. AID 504842; also: nearly all actives have a fitted effect of over 80% in size
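Inhibition of chaperonin ATP hydrolysis is measured as reduced ADP production, detected by competitive TR-FRET in which signal falls with ADP. Final enzyme 25 nM and ATP 10 uM, reacted 30 min at 37°C.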
A number is an active result; [ ] = remark or other dose. Unless noted, calls follow the shape of the dose curve; as a rule, active = well fitted curve in the direction sought with a large enough effect; inconclusive = small, poorly fitted or top-dose-only effect, or another doubt; inactive = no such curve, though single readings can be large; an effect the other way counts as inactive or inconclusive.

`S=C(NCCCc1cnc[nH]1)NCCCN(Cc1ccc(Cl)cc1)c1ccc(-c2ccccc2)cn1` gave ClpP mod inconclusive and aSyn yeast inh inactive.
Screening COc1ccc(-c2nn3c(-c4ccccc4)nnc3s2)cc1 returned Abeta rescue inactive, TDP43 rescue 14µM, ClpP mod inactive, FUS yeast rescue inconclusive, aSyn yeast inh inactive and MmCpn inh inactive.
Screening Nc1c(Br)cc(C=O)cc1Br returned ClpP mod inactive.
C#CCCCCCCC#CCN(C)C was read as Abeta rescue inactive, TDP43 rescue inactive, ClpP mod 32µM, FUS yeast rescue inactive, aSyn yeast inh inactive and MmCpn inh inactive.
`COC(=O)c1ccc2nc(Nc3nc4ccc(F)cc4s3)sc2c1` gave Abeta rescue inactive, TDP43 rescue inactive, ClpP mod 18µM, FUS yeast rescue inactive, aSyn yeast inh inactive and MmCpn inh inactive.
For CC(C)CNC(=O)C1CSCCS(=O)(=O)N1Cc1ccc(F)cc1 (centres undefined) the results were FUS yeast rescue inactive.
`COc1ccc(NC(=O)c2cc(-c3ccccc3Cl)on2)cc1` gave Abeta rescue inactive, TDP43 rescue inactive, ClpP mod inactive, FUS yeast rescue inactive, aSyn yeast inh inactive and MmCpn inh inactive.
Screening Cc1ccc(C)c(Cn2c(-c3cccs3)nc3ccccc32)c1 returned Abeta rescue inactive, TDP43 rescue 20µM, ClpP mod inactive and FUS yeast rescue inactive.
O=C(C[n+]1csc2ccccc21)c1cccc([N+](=O)[O-])c1 was read as ClpP mod inactive.
CCOC(=O)N1CCN(CC(O)COCc2ccc(Cl)cc2)CC1 (centres undefined) was read as Abeta rescue inactive, TDP43 rescue inactive, ClpP mod 14.1µM, FUS yeast rescue inactive, aSyn yeast inh inactive and MmCpn inh inactive.
For CCCCOC(=O)c1ccc(Nc2nc3ccccc3c3nnc(C)n23)cc1 the results were Abeta rescue inactive, TDP43 rescue inactive, ClpP mod inactive and FUS yeast rescue inactive.
CCc1ccc(NC(=O)CSC2=Nc3ccccc3C3=NC(CCC(=O)NCc4ccco4)C(=O)N23)cc1 (centres undefined) was read as Abeta rescue inactive, TDP43 rescue inactive, ClpP mod inactive and FUS yeast rescue inactive.
For O=C(Nc1ccc2c(c1)N(S(=O)(=O)c1cccs1)CCC2)c1c(F)cccc1F the results were Abeta rescue inactive, TDP43 rescue inconclusive, ClpP mod 11.2µM, FUS yeast rescue inactive, aSyn yeast inh inactive and MmCpn inh inactive.
For COc1ccc2oc(C(=O)Nc3nc(-c4ccccn4)cs3)c(C)c2c1 the results were Abeta rescue inactive, TDP43 rescue inconclusive, ClpP mod inactive, FUS yeast rescue inactive, aSyn yeast inh inactive and MmCpn inh inactive.
For CCCn1cc(S(=O)(=O)c2ccccc2)c(=O)c2cc(F)c(N3CCCC3)cc21 the results were Abeta rescue inactive, TDP43 rescue inactive[9.22 µM], ClpP mod inactive and FUS yeast rescue inactive.
`Cn1c(SCC(=O)NCc2ccco2)nnc1-c1cccc(NC(=O)c2ccccc2)c1` gave ClpP mod inactive and aSyn yeast inh inactive.
O=C(O)c1ccc2nc(-c3ccccc3)c(-c3ccccc3)nc2c1 was read as Abeta rescue inactive, TDP43 rescue inactive, ClpP mod 22µM, aSyn yeast inh inactive and MmCpn inh inactive.
Screening COc1ccc(C(=O)NCc2ccccc2OC)c(OC)c1 returned Abeta rescue inactive, TDP43 rescue inactive, ClpP mod inactive, FUS yeast rescue inactive, aSyn yeast inh inactive and MmCpn inh inactive.
CCCN(C)CCCOc1cc2nc(N3CCCN(C)CC3)nc(NC3CCN(C)CC3)c2cc1OC was read as ClpP mod inactive and aSyn yeast inh inactive.
Screening CC(=O)NCN1CCN(CNC(C)=O)CC1 returned Abeta rescue inactive, TDP43 rescue inactive, ClpP mod 25µM, FUS yeast rescue inactive, aSyn yeast inh inactive and MmCpn inh inactive.
`COCc1nc(-c2ccc(-c3ccc(C)cc3)nc2OC)no1` gave Abeta rescue inactive, TDP43 rescue inactive, ClpP mod 35µM, FUS yeast rescue inactive, aSyn yeast inh inactive and MmCpn inh inactive.
Cc1cccc(Nc2ncccc2C(=O)NCc2cccs2)c1C was read as Abeta rescue inactive, TDP43 rescue 7.9µM, ClpP mod inactive, FUS yeast rescue inactive, aSyn yeast inh inactive and MmCpn inh inactive.
For O=C(CCC(=O)Nc1nnc(C2CCCCC2)s1)NCc1ccc(F)cc1 the results were Abeta rescue inactive, TDP43 rescue inactive, FUS yeast rescue inactive, aSyn yeast inh inactive and MmCpn inh inactive.
Screening COC(=O)c1ccc2[nH]c(C)cc(=O)c2c1 returned Abeta rescue inactive, TDP43 rescue inactive, ClpP mod 28.2µM, FUS yeast rescue inactive, aSyn yeast inh inactive and MmCpn inh inactive.
For COc1ccc(C)cc1NC(=O)CSc1nnc(COc2ccc(C)cc2)n1Cc1ccco1 the results were Abeta rescue inactive, TDP43 rescue 16µM, ClpP mod inactive, FUS yeast rescue inactive, aSyn yeast inh inactive and MmCpn inh inactive.
Screening C[C@H](NC(=O)c1[nH]cnc1C(=O)Nc1ccccc1)c1ccccc1 returned Abeta rescue inactive, TDP43 rescue 25µM, ClpP mod inactive, FUS yeast rescue inactive, aSyn yeast inh inactive and MmCpn inh inactive.
For c1ccc(Sc2nc(N3CCCCC3)nc(N3CCCCC3)n2)nc1 the results were Abeta rescue inactive, TDP43 rescue 16µM, ClpP mod inactive, FUS yeast rescue inactive and aSyn yeast inh inactive.
O=C(Cn1c(SCc2ccc(F)cc2)nc2cccnc21)Nc1ccccc1F was read as Abeta rescue inactive, TDP43 rescue inactive, ClpP mod inactive and FUS yeast rescue inactive.
COc1cccc(/C=C/c2onc(C)c2S(=O)(=O)N2CCC(C(=O)N3CCC(C)CC3)CC2)c1 was read as Abeta rescue inactive, TDP43 rescue inactive, ClpP mod 31.6µM and FUS yeast rescue inactive.
